Potency, outcome and max activation data for seven compounds are collected here from PubChem BioAssay (Tox21).

“And” between values parts separate entries of the source, which are not always exact repeats. Equal values may be shown once. Records with an inconclusive call do not appear. The source holds several records for some structures; these can differ, active in one and inactive in another. The source made the active and inactive calls. Unless noted, calls come from the whole dose curve; as a rule, active = well fitted curve in the direction sought with a large enough effect in the repeat runs; inconclusive = weak or mixed curves; inactive = no such curve, though single readings can be large; an effect the other way counts as inactive or inconclusive.

Assay [1] in a line: qHTS assay to identify small molecule agonists of the progesterone receptor (PR) signaling pathway - cell viability counter screen (AID 1346799; calls by dose curve; note: nearly all actives have a fitted effect of over 45% in size). A digest of the protocol:
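Luminescence from CellTiter-Glo, added after the beta-lactamase FRET read in the same wells, gave cytotoxicity in PR-UAS-bla HEK293T cells treated with compounds for 16 hr at 37C.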

A short description of assay [2]: qHTS assay to identify small molecule antagonists of the TGF-beta/Smad signaling pathway - cell viability counter screen (AID 1346824). Note: nearly all actives have a fitted effect of over 50% in size. The essentials: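 SBE-bla HEK 293T cells, incubated overnight, then compound plus 0.25 ng/mL TGF-beta1 (stock added) for 5 hr at 37 C. Viability was read in the same wells by CellTiter-Glo luminescence after 30 min at room temperature.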

Assay [3] in a line: qHTS assay to identify small molecule agonists of the TGF-beta/Smad signaling pathway - cell viability counter screen (AID 1346829). Note: top concentration of the series differs between compounds; nearly all actives have a fitted effect of over 45% in size. The essentials:
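SBE-bla HEK 293T cells plated overnight, compound exposure 5 hr at 37 C. Viability read in the same wells by CellTiter-Glo luminescence after 30 min at room temperature, following the beta-lactamase read.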

The nature of assay [4]: qHTS assay to identify small molecule agonists of the TGF-beta/Smad signaling pathway (AID 1346859; active = well fitted activation curve with a large enough effect in the signal ratio in the repeat runs, not every such curve was filed as active; the % refers to the signal ratio; note: series mostly up to about 77 µM). The essentials:
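SBE-bla HEK 293T, 4,000 cells/well, plated o/n; cpd in DMSO, 5 hr, 37 C/5% CO2; B/G FRET substrate 2 hr RT; ex 405, em 460/530 nm.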

The nature of assay [5]: Human pregnane X receptor (PXR) small molecule agonists, qHTS cell viability counter screen (AID 1346977). Note: nearly all actives have a fitted effect of over 50% in size. A digest of the protocol: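 PXR-Luc HepG2, 2,000 cells/well, 5% charcoal-stripped FBS; 5hr settle; cpd 24hr, 37C/5% CO2; CellTiter-Fluor at 23hr, read 1hr later (fluorescence).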
The nature of assay [6]: Caspase-3/7 induction in HepG2 cells by small molecules, qHTS assay (AID 1346978). Note: nearly all actives have a fitted effect of over 15% in size. A digest of the protocol: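 Wild-type HepG2 cells, 2,000/well, settled 5 hr at 37 C and 5% CO2, then compound-treated for 17 hr; caspase-3/7 activity read by luminescent Caspase-Glo 3/7 after 30 min at room temperature.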
The nature of assay [7]: Caspase-3/7 induction in CHO-K1 cells by small molecules, qHTS cell viability counter screen (AID 1346979). Note: nearly all actives have a fitted effect of over 35% in size. A digest of the protocol:
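Cells (CHO-K1, wild type) are plated at 1,500 per well and incubated 5hr. Test compounds in DMSO are then pinned in, followed by 16hr at 37C and 5% CO2. Viability is read by CellTiter-Fluor fluorescence after 1hr.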

A short description of assay [8]: Caspase-3/7 induction in CHO-K1 cells by small molecules, qHTS assay (AID 1346980). Note: nearly all actives have a fitted effect of over 15% in size. The essentials: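 Wild-type CHO-K1 cells exposed to compounds for 17hr at 37 C, 5% CO2. Caspase-3/7 activity then measured by Caspase-Glo 3/7 luminescence after 30min at room temperature.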
Assay [9] in a line: Caspase-3/7 induction in HepG2 cells by small molecules, qHTS cell viability counter screen (AID 1346981). Note: series mostly up to about 92 µM; nearly all actives have a fitted effect of over 30% in size. The essentials:
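Treatment of HepG2 cells with DMSO-delivered compounds ran 16 hr at 37 C following a 5-hr pre-incubation of 2,000 cells/well. CellTiter-Fluor fluorescence, read after 1 hr, served as the viability measure in a qHTS format.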

The target in assay [10] is Nuclear receptor subfamily 1 group I member 2 (Homo sapiens) (UniProt O75469). As to the kind of experiment: Human pregnane X receptor (PXR) small molecule agonists, qHTS assay (AID 1346982). Note: nearly all actives have a fitted effect of over 35% in size. Note: potency is the fitted concentration of half-maximal effect. The essentials:
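Stable HepG2 line reporting PXR-mediated CYP3A4 expression via luciferase. Treatment: 24 hr with compounds in DMSO at 37 C. Detection: ONE-Glo luminescence.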

Assay [11] has as its target Cytochrome P450 2C19 (Homo sapiens) (UniProt P33261). As to the kind of experiment: Cytochrome P450 Family 2 Subfamily C Member 19 (CYP2C19) small molecule antagonists: luciferase reporter qHTS assay (AID 1671197). Note: nearly all actives have a fitted effect of over 65% in size. Note: potency is the fitted concentration of half-maximal effect. The essentials:
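P450-Glo CYP2C19 system: enzyme-substrate mix with compound 10 min at room temperature, then NADPH regeneration solution, 1 h at 37C. Proluciferin-to-luciferin conversion detected by luminescence after 20 min with detection reagent; ketoconazole as positive control.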

The target of assay [12] is Cytochrome P450 2C9 (Homo sapiens) (UniProt P11712). As to the kind of experiment: Cytochrome P450 Family 2 Subfamily C Member 9 (CYP2C9) small molecule antagonists: luciferase reporter qHTS assay (AID 1671198). Note: series mostly up to about 120 µM; nearly all actives have a fitted effect of over 50% in size. The essentials: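 P450-Glo proluciferin substrate with CYP2C9 enzyme; 10 min RT preincubation, then NADPH regeneration 1 h at 37C; luciferin detection reagent 20 min RT, luminescence in relative luminescence units.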

The target of assay [13] is Cytochrome P450 1A2 (Homo sapiens) (UniProt P05177). As to the kind of experiment: Cytochrome P450 Family 1 Subfamily A Member 2 (CYP1A2) small molecule antagonists: luciferase reporter qHTS assay (AID 1671199). Note: nearly all actives have a fitted effect of over 50% in size. Note: potency is the fitted concentration of half-maximal effect. The essentials:
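Read-out is luminescence from luciferin detection reagent (20 min) proportional to CYP1A2 activity; compounds in DMSO preincubated 10 min with enzyme and proluciferin substrate, then NADPH regeneration solution, 1 h, room temperature.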

Assay [14] deals with Voltage-gated inwardly rectifying potassium channel KCNH2 (Homo sapiens) (UniProt Q12809). As to the kind of experiment: Human Ether-a-go-go-Related Gene (hERG) channel small molecule antagonists: fluorescence cell-based qHTS assay (AID 1671200). The essentials: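 Channel function was assessed by thallium flux. Cells seeded the previous day and kept at 37 C took up FluxOR II dye over 1 h in the dark at room temperature, then sat another 10 min before stimulation.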

Assay [15] concerns the target Thyrotropin-releasing hormone receptor (Homo sapiens) (UniProt P34981). As to the kind of experiment: qHTS assay to identify small molecule antagonists of the thyrotropin-releasing hormone receptor (TRHR) signaling pathway (AID 1346877; active = well fitted inhibition curve with a large enough effect in the repeat runs, not every such curve was filed as active; note: series mostly up to about 51 µM). The essentials: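 Overnight-plated (18 h, 37 °C) HEK293 cells expressing TRHR were dye-loaded 2 h, treated with compound, then stimulated with TRH at 1 nM final. Fluorescence intensity was captured every second for 3 min.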

Assay [16] shares this target. As to the kind of experiment: qHTS assay to identify small molecule agonists of the thyrotropin-releasing hormone receptor (TRHR) signaling pathway (AID 1346891; calls by dose curve; note: series mostly up to about 58 µM). A digest of the protocol:
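Intracellular calcium rise, read as fluorescence every second for 3 min, served as the agonist signal in dye-loaded HEK293 cells expressing TRHR; each compound ran at 15 concentrations in triplicate.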

In assay [17] the target is Cytochrome P450 3A4 (Homo sapiens) (UniProt P08684). As to the kind of experiment: Cytochrome P450 Family 3 Subfamily A Member 4 (CYP3A4) small molecule antagonists: luciferase reporter qHTS assay (AID 1671201). A digest of the protocol:
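Compounds in DMSO were pin-transferred onto CYP3A4 enzyme-substrate mix and held 10 min at room temperature. NADPH regenerating solution started the reaction for 1 h; luciferin detection reagent stopped it, and luminescence was read after 20 min.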

Assay [18] deals with Cytochrome P450 2D6 (Homo sapiens) (UniProt P10635). As to the kind of experiment: Cytochrome P450 Family 2 Subfamily D Member 6 (CYP2D6) small molecule antagonists: luciferase reporter qHTS assay (AID 1671196). A digest of the protocol: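 Chemicals tested for interference with CYP2D6 activity; proluciferin substrate, NADPH regeneration, 1 h at room temperature, luminescent detection.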

For assay [19], the target named is Nuclear receptor subfamily 1 group I member 2 (Rattus norvegicus) (UniProt Q9R1A7). As to the kind of experiment: Rat pregnane X receptor (rPXR) activation by small molecules, qHTS assay (AID 1346983). Note: nearly all actives have a fitted effect of over 20% in size. The settings on record: rPXR luciferase reporter cells, One-Glo luminescence, 24 h; max activation: stronger effect = higher value. A digest of the protocol: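 Cell-based rPXR activation assay: rPXR cells, 2,000 per well, rested 5hr at 37 C, then exposed to compounds in DMSO for 24 hr at 37 C. Luciferase activity read by One-Glo luminescence after 30 min at room temperature.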

Assay [20] deals with Nuclear receptor subfamily 1 group I member 2 (Homo sapiens) (UniProt O75469). As to the kind of experiment: Human pregnane X receptor (PXR) activation by small molecules, qHTS assay (AID 1346985). Note: nearly all actives have a fitted effect of over 40% in size. A digest of the protocol:
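DPX-2 cells (HepG2 co-transfected with a PXR response element and a CYP3A4-promoter luciferase construct) were seeded at 2,000 per well, rested 5 hr at 37C, then exposed to DMSO-dissolved compounds for 24 hr. Activation was read as luciferase luminescence.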
% is set by controls: 0 for no effect and ±100 for the full control effect.

Sequence of Cytochrome P450 2C9 (Homo sapiens) (P11712 whole entry, looked up): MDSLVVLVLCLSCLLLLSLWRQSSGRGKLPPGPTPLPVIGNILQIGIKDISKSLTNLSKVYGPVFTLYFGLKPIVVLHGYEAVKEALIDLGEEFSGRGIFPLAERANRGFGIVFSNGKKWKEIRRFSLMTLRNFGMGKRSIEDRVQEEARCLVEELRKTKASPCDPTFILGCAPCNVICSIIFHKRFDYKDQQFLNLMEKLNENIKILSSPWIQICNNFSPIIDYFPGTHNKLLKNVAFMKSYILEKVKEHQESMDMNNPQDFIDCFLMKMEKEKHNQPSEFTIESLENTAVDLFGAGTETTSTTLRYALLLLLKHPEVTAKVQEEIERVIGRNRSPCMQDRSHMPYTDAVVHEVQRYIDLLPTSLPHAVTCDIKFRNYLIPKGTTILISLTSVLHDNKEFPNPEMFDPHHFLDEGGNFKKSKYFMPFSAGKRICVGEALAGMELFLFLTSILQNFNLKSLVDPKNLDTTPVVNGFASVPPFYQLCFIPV
Sequence of Cytochrome P450 3A4 (Homo sapiens) (P08684 whole entry, looked up): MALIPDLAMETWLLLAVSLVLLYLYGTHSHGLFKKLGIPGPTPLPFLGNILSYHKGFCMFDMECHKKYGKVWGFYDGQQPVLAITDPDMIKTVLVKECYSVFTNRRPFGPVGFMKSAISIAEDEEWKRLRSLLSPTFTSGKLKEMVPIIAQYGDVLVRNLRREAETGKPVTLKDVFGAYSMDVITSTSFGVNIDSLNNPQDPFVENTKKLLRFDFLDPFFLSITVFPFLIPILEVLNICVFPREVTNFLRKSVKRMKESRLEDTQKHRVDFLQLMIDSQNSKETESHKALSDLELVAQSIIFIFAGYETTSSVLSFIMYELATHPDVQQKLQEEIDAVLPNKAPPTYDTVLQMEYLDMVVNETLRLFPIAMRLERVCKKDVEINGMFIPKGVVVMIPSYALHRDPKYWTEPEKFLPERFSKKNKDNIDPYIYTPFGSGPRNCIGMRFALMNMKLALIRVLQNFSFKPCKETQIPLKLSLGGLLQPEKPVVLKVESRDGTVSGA
Sequence of Nuclear receptor subfamily 1 group I member 2 (Homo sapiens) (O75469 whole entry, looked up): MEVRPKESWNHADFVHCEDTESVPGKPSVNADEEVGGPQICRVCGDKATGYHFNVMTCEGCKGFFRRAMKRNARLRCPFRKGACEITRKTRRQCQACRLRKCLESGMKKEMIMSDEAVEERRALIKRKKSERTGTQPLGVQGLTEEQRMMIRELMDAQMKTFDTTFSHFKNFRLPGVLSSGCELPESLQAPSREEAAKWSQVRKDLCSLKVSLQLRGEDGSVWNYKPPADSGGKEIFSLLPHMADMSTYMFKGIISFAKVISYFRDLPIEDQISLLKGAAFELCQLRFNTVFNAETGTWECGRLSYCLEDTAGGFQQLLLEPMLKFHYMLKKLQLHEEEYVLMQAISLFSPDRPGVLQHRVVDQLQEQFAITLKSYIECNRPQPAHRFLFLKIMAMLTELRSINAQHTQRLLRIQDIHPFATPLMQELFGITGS
Sequence of Cytochrome P450 2C19 (Homo sapiens) (P33261 whole entry, looked up): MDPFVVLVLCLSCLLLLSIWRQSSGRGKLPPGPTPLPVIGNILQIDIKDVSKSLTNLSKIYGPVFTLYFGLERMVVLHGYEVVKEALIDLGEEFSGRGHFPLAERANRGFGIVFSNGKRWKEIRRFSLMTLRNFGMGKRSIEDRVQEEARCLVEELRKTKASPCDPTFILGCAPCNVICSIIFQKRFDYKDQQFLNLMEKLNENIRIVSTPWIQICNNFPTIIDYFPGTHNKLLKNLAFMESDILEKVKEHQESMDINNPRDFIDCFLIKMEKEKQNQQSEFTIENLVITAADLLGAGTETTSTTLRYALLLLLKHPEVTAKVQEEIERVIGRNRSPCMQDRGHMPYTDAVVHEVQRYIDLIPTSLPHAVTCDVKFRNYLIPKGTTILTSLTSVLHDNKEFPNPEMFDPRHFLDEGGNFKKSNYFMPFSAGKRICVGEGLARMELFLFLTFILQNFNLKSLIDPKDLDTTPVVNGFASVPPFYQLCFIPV
Sequence of Cytochrome P450 1A2 (Homo sapiens) (P05177 whole entry, looked up): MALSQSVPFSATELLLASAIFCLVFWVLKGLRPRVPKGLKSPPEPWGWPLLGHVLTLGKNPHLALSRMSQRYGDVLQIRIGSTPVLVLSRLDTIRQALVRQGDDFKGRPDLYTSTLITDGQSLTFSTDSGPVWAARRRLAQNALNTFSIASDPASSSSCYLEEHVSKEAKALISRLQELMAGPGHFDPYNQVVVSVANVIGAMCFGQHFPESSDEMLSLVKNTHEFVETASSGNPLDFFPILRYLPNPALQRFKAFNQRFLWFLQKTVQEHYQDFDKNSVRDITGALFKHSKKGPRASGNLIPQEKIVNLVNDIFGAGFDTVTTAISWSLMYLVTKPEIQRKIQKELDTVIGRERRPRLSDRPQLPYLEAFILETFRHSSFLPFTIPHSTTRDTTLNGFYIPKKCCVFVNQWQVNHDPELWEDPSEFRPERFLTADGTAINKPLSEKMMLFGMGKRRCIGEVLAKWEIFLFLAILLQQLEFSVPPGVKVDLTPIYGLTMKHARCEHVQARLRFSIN
Sequence of Voltage-gated inwardly rectifying potassium channel KCNH2 (Homo sapiens) (Q12809 whole entry, looked up): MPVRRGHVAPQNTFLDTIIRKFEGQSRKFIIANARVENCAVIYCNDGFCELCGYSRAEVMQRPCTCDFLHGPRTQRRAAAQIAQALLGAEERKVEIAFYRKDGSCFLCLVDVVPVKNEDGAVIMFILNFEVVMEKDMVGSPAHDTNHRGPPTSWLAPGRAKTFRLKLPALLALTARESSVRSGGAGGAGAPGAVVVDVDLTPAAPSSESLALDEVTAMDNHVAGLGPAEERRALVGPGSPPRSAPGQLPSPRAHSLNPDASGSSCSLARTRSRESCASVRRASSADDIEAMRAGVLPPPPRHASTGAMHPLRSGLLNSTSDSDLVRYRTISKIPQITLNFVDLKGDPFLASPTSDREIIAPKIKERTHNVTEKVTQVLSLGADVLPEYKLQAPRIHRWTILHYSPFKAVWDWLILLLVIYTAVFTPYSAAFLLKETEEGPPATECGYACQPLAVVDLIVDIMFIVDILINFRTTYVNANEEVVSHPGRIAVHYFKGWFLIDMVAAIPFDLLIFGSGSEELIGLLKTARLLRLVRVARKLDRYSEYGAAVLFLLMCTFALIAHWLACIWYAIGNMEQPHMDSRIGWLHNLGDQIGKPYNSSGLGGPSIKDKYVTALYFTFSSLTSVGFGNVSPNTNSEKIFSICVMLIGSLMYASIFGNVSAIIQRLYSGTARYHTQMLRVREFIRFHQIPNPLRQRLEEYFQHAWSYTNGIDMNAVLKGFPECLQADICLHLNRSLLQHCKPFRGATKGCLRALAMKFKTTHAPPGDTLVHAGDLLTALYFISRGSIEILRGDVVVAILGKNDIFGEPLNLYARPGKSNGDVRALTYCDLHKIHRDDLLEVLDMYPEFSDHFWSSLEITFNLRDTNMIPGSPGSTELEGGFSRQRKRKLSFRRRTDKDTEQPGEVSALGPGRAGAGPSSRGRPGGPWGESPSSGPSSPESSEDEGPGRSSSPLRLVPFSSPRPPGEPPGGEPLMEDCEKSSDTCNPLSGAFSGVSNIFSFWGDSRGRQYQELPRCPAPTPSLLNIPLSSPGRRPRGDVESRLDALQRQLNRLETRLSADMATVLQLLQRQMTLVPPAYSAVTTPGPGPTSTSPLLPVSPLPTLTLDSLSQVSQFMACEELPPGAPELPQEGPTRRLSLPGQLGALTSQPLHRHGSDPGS
Sequence of Thyrotropin-releasing hormone receptor (Homo sapiens) (P34981 whole entry, looked up): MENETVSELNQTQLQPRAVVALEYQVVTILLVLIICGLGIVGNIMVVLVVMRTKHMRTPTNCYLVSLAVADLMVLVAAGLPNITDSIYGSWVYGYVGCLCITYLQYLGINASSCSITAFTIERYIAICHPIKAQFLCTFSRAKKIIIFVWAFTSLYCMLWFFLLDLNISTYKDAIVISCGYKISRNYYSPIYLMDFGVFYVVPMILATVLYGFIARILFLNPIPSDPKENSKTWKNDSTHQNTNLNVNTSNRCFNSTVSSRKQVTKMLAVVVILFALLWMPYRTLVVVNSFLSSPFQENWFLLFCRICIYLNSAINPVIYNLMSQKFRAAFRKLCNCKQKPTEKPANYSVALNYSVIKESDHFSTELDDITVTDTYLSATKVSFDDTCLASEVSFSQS
Sequence of Cytochrome P450 2D6 (Homo sapiens) (P10635 whole entry, looked up): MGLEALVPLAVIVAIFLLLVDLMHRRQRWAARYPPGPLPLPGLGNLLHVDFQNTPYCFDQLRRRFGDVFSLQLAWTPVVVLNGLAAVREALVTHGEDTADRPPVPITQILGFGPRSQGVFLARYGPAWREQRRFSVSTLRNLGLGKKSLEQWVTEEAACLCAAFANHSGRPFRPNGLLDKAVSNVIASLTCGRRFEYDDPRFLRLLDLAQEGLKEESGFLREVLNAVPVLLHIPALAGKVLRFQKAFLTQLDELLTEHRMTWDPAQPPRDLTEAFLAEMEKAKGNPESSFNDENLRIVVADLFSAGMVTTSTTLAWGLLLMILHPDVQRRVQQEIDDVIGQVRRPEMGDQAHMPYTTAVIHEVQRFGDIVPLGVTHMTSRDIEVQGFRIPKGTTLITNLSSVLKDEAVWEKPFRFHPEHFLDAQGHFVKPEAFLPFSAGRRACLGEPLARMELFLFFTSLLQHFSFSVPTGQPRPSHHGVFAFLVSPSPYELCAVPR
Sequence of Nuclear receptor subfamily 1 group I member 2 (Rattus norvegicus) (Q9R1A7 whole entry, looked up): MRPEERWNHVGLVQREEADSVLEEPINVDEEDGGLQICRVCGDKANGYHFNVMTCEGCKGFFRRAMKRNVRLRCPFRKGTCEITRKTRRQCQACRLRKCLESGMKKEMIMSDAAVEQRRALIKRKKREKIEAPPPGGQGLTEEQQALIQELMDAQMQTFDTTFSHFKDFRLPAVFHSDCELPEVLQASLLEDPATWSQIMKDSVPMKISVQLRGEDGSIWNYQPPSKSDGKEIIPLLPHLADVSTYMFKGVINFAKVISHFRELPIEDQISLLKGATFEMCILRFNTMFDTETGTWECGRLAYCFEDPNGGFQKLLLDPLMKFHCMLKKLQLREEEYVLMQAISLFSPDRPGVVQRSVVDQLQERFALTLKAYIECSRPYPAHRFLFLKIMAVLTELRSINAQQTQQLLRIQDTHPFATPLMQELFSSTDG

As to `CCCCC(CC)CO` (centres undefined), the Potency result in assay [1], in assay [2], in [3], in assay [5], in assay [6] and in assay [7] was “inactive” each time. In addition, the Potency entry in assay [9], in assay [10], in [11], in assay [12] and in assay [13] was “inactive” throughout. Also, the compound was classed as inactive in assay [4], in assay [8] and in assay [14].

For the compound `COc1ccc2cc([C@H](C)C(=O)O)ccc2c1`, the Potency entry in assay [1], in assay [2], in [3], in assay [5] and in assay [9] was “inactive” each time. Besides, the compound was classed as inactive in assay [4] and in assay [8].

Take `CC1CCC(C(C)C)C(O)C1` (centres undefined): the Potency result in assay [1], in assay [2], in [3], in assay [15], in assay [5] and in assay [9] was “inactive” each time. Also, the Potency result in assay [10], in [12] and in assay [17] was “inactive” in each case. Moreover, the compound was classed as inactive in [4], in assay [16], in assay [8] and in assay [14]. Further, the Potency in assay [11] is 70.3 µM (active) and inactive.

`CCc1cccc(C)c1N`: the Potency result in assay [1], in [2], in assay [3], in assay [15], in assay [5] and in [6] was “inactive” each time. Moreover, the Potency entry in assay [7], in assay [9], in assay [18], in assay [12] and in [17] was “inactive” in each case. Further, the compound was called inactive in assay [16], in [8] and in assay [14]. Further, the Potency in assay [10] is 59.2 µM (active) and inactive; in assay [11], 68.8 µM (active) and 71 µM (active); in [13], 39.9 µM (active).

In the case of `CC(=O)CC(=O)Nc1ccccc1`, the Potency entry in [1], in [2], in assay [3], in assay [5], in [6] and in [7] was “inactive” throughout. The Potency entry in assay [9], in assay [10] and in assay [17] was “inactive” throughout. For the same compound, the compound was classed as inactive in assay [4], in [8] and in [14]. Besides, the Potency in assay [11] was 70.9 µM (active); in assay [13], 35.5 µM (active) and 39.9 µM (active).

As to `CCCCCCOCCO`, the Potency entry in [1], in assay [2], in [3], in assay [5], in [6] and in assay [7] was “inactive” each time. For the same compound, the Potency entry in assay [9], in assay [10], in assay [11], in assay [12], in [13] and in assay [17] was “inactive” throughout. In addition, the outcome in [4], in assay [8] and in assay [14] was inactive.

With `OCCOCCOCCO`, the Potency result in assay [1], in assay [2], in [3], in assay [15], in [5] and in assay [6] was “inactive” throughout. In addition, the Potency entry in assay [7], in assay [9], in assay [20], in assay [11], in assay [12] and in assay [13] was “inactive” in each case. Further, the Potency result in [17] was “inactive”. The compound was classed as inactive in assay [16], in assay [8] and in assay [14]. Besides, the Potency in assay [10] was 63.4 µM (active) and inactive. The max activation in [19] was -2.18% (inactive).
